Measurements from PubChem BioAssay AID651956 (Broad Institute, 2012).
Results with a measured potency or affinity are listed apart. Inconclusive results are not listed.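 Rule for the calls: active = in every test run, a fitted half-maximal concentration for signal decrease at or below twice the highest tested concentration; inconclusive = runs disagree, flat 30 to 70% decrease, or poor fit; inactive = the rest.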

Experiment: miR-122 activators in hepatoma reporter cells, dose response, cell-based, Huh7 psiCHECK-miR122, Renilla luciferase, cherry-picked (AID 651956);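 note: Renilla luciferase from a miR-122 sensor reporter so lower signal means miR-122 activation; 0% = median neutral control wells and -100% = median positive control wells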
Conditions: 48 h; series mostly up to 35 µM; activity change, negative = signal decrease: at the top concentration

Activity change, negative = signal decrease, inactive:
CCCNC(=O)C[C@H]1CC[C@@H]2[C@@H](COc3ccc(NC(=O)c4ccc5c(c4)OCO5)cc3C(=O)N2C)O1 -39.9%
O=C(Nc1ccccc1)N1C[C@@H]2[C@H](c3ccccc31)[C@H](CO)N2Cc1cocn1 -18.3%
CO[C@H]1CN(C)C(=O)c2ccc(NS(C)(=O)=O)cc2OC[C@H](C)N(C(=O)CN(C)C)C[C@H]1C -7.02%
CNC(=O)C[C@@H]1CC[C@@H]2[C@@H](COc3ccc(NC(=O)c4ccccc4OC)cc3C(=O)N2C)O1 124%
CN(C)CCNC(=O)C1CC(=O)N(c2ccc(F)c(Cl)c2)C1 (centres undefined) -26.6%
O=C(Nc1ccccc1F)N1C[C@H]2[C@@H](c3ccccc31)[C@@H](CO)N2C(=O)C1CC1 -13.7%
CN(C)CCNc1nc2sc3c(c2c(=O)n1CCc1ccccc1)CCCCC3 70.4%
COCC(=O)N1[C@@H](CO)[C@@H]2c3ccccc3N(C(=O)C3CC3)C[C@@H]21 17.5%
C/C=C/c1ccc([C@@H]2[C@H](CO)N[C@H]2CN(CC)C(=O)CN2CCOCC2)cc1 -20.8%
COc1cc2nc(C3CCC3)n(NC(=O)C3CCCC(OC)C3)c(=O)c2cc1OC (centres undefined) 72.1%
CNC(=O)C[C@H]1CC[C@H]2[C@H](COc3ccc(NC(=O)c4cccc(F)c4)cc3C(=O)N2C)O1 177%
Cc1nc(C)c(C(=O)Nc2ccc(Oc3ccccc3)cc2)o1 -16.7%
CN1C(=O)c2cc(NC(=O)c3cccc(F)c3)ccc2OC[C@@H]2O[C@@H](CC(=O)NC3CCC3)CC[C@@H]21 53.3%
COc1cccc(NC(=O)Nc2ccc3c(c2)C(=O)N(C)[C@@H]2CC[C@H](CC(=O)O)O[C@H]2CO3)c1 -9.26%
COc1ccc(OC)c(Nc2cc(C)nc3ccc(C)cc23)c1 -95.2%
CN(C)CCCNC(=O)C[C@@H]1CC[C@H]2[C@@H](COc3ccc(NC(=O)c4cccc(F)c4)cc3C(=O)N2C)O1 -29.2%
C/C=C/c1ccc([C@@H]2[C@@H](CNC(=O)c3ccncc3)N(C(=O)CC)[C@H]2CO)cc1 -20%
CC(=O)N1[C@H](CN(C(=O)c2ccc(F)cc2)C(C)C)[C@H](c2ccccc2)[C@@H]1CO 111%
CN1C(=O)c2cc(NC(=O)Cc3ccccc3)ccc2OC[C@H]2O[C@@H](CC(=O)NC3CCC3)CC[C@@H]21 6.97%
CC(=O)N1[C@H](CO)[C@@H](c2ccccc2)[C@H]1CN(C(=O)NC(C)C)C1CCCC1 8.18%
CN1C(=O)c2cc(NC(=O)C3CC3)ccc2OC[C@@H]2O[C@H](CC(=O)NC3CCC3)CC[C@H]21 -26.3% [at 30 µM]
C[C@H]1CN([C@@H](C)CO)S(=O)(=O)c2ccc(C#Cc3ccccc3F)cc2O[C@@H]1CN(C)C(=O)c1ccc2c(c1)OCO2 -132%
CCOc1ccc(-c2nnc(SCC(=O)Nc3ccc4c(c3)c3ccccc3n4CC)n2N)cc1 71.1%
CCC(=O)Nc1ccc2c(c1)C(=O)N(C)[C@@H]1CC[C@H](CC(=O)NCCN3CCCCC3)O[C@H]1CO2 -46.3%
